Structures are written as SMILES. Inconclusive results are not listed. Activity calls are given as the source filed them. Calls come from the whole dose curve.

The nature of the test: qHTS assay for small molecule agonists of the antioxidant response element (ARE) signaling pathway - cell viability counter screen (AID 743203). Note: nearly all actives have a fitted effect of over 55% in size. The settings on record: ARE-bla HepG2 viability, CellTiter-Glo luminescence, 16 h; series mostly up to 73.3 µM. The text has this:
National Center for Advancing Translational Sciences [NCATS]
NIH Chemical Genomics Center [NCGC]
U.S. Environmental Protection Agency [EPA]
National Institutes of Environmental Health Sciences [NIEHS]
National Toxicology Program [NTP]
U.S. Food and Drug Administration [FDA]
Oxidative stress has been implicated in the pathogenesis of a variety of diseases ranging from cancer to neurodegeneration. The antioxidant response element (ARE) signaling pathway plays an important role in the amelioration of oxidative stress. The CellSensor ARE-bla HepG2 cell line (Invitrogen) can be used for analyzing the Nrf2/antioxidant response signaling pathway. Nrf2 (NF-E2-related factor 2) and Nrf1 are transcription factors that bind to AREs and activate these genes. The CellSensor ARE-bla Hep G2 cell line contains a beta-lactamase reporter gene under control of the Antioxidant Response Element (ARE) stably integrated into HepG2 cells. The activation of the report gene under culture conditions can be detected by fluorescence intensity. This cell line has been used to screen the Tox21 10K compound library to identify agonists that induce oxidative stress. The cytotoxicity of the Tox21 compound library against the ARE-bla cell line was tested in parallel by measuring the cell viability using CellTiter-Glo assay (Promega, Madison, WI) in the same wells.
Tox21 Assay Protocol Summary:
ARE-bla HepG2 cells were dispensed at 2,000 cells/5 ul/well in 1536-well white wall/solid bottom plates using a Multidrop Combi (ThermoFisher Scientific, Waltham, MA) dispenser. After the assay plates were incubated at 37C/5% CO2 for 5 hrs, 23 nL of compounds dissolved in DMSO, positive controls or DMSO only was transferred to the assay plate by a pintool work station (Kalypsys, San Diego, CA). The plates were incubated at 37C/5% CO2 for 16 hrs, followed by addition of 4 ul/well of CellTiter-Glo reagent into the assay plates using a Flying Reagent Dispenser (Aurora Discovery, San Diego, CA). After 30 min incubation at room temperature, the luminescence intensity in the assay plates was measured using a ViewLux (PerkinElmer, Shelton, CT) plate reader.
(In general: Quantitative high-throughput screening tests each substance at several concentrations.)
For the compound `C[C@H]1C[C@H]2[C@@H]3CCC4=CC(=O)C=C[C@]4(C)[C@@]3(F)[C@@H](O)C[C@]2(C)[C@@]1(O)C(=O)CO`, the compound was called inactive. For `O=c1[nH]c(=O)n([C@H]2C[C@H](O)[C@@H](CO)O2)cc1Br`, the compound was classed as inactive. `Cc1ccc(N(C)C)cc1`: the outcome was inactive. Turning to `CCCCCCOCCO`, the outcome was inactive.

Turning to `NNc1nncc2ccccc12`, the outcome was inactive.

For the compound `O=P(OC(CCl)CCl)(OC(CCl)CCl)OC(CCl)CCl`, the compound was called inactive. To `C[C@H]1C[C@@H]2[C@H]([C@@H](O)C[C@@]3(C)[C@H]2CC[C@]3(O)C(=O)CO)[C@@]2(C)C=CC(=O)C=C12` belongs “inactive”; to `O=C(CC(C(=O)OC1CCCCC1)S(=O)(=O)O)OC1CCCCC1` (stereo not given), “inactive”. `COc1cc(Cc2cnc(N)nc2N)cc(OC)c1OC`: the outcome was inactive. To `CC[C@H](C)C(=O)O[C@H]1C[C@@H](C)C=C2C=C[C@H](C)[C@H](CC[C@@H]3C[C@@H](O)CC(=O)O3)[C@H]21` belongs “inactive”; to `Cc1ccc2oc(=O)ccc2c1`, “inactive”.

As to `CCCCCCCCC/C=C/CC1CC(=O)OC1=O` (stereo not given), the call was inactive. Next, `O=C(O)c1cc(=O)c2c(OCC(O)COc3cccc4oc(C(=O)O)cc(=O)c34)cccc2o1`: “inactive”; `Cc1occc(=O)c1O`: “inactive”; `c1ccc(OCCOc2ccccc2)cc1`: “inactive”. On to `CC(C)CC(=O)CC(C)C`, for which the outcome was inactive. As for `CN(C)CCOCCN(C)C`, the outcome was inactive.

Turning to `O=C=NCCCCCCN=C=O`, the compound was classed as inactive. Consider `C=CCOC(=O)c1ccccc1C(=O)OCC=C`, for which the compound was classed as inactive. As for `CC1=C(C)S(=O)(=O)CCS1(=O)=O`, the call was inactive. For `O=[N+]([O-])c1ccc(/C=C/c2ccc([N+](=O)[O-])cc2S(=O)(=O)O)c(S(=O)(=O)O)c1`, the compound was called inactive. Next, `CN(C)CCC(c1ccc(Cl)cc1)c1ccccn1` (stereo not given): “inactive”; `CCc1cccc(C)c1N`: “inactive”; `CN(C)CCCN`: “inactive”. To `COS(C)(=O)=O` belongs “inactive”. Next, `O=C(O)CCCCCCCCCCC(=O)O`: “inactive”; `CCc1ccc(CCOc2ccc(CC3SC(=O)NC3=O)cc2)nc1` (stereo not given): “inactive”; `CC1=CCC2CC1C2(C)C` (stereo not given): “inactive”. Turning to `CSCCC=O`, the result was inactive. On to `C/C=C1/CC2C=CC1C2` (stereo not given), for which the result was inactive. As for `CC(=O)Nc1ccccc1`, the result was inactive. Regarding `Cc1cccc(O)c1`, the result was inactive. For `CC(c1cc2ccccc2s1)N(O)C(N)=O` (stereo not given), the call was inactive. On to `O=C(OCCOCCOC(=O)c1ccccc1)c1ccccc1`, for which the compound was called inactive. For the compound `C[Si](O[Si](C)(C)C)O[Si](C)(C)C`, the result was inactive.

Regarding `CC(C)(N)CO`, the compound was called inactive.

Turning to `CC(O)COCC(C)O` (stereo not given), the outcome was inactive. Take `CC1CCC(C(C)C)C(O)C1` (stereo not given): the compound was called inactive. On to `CC(=O)CC(=O)Nc1ccccc1`, for which the compound was classed as inactive. Next, `CCCCCC/C(C=O)=C\c1ccccc1`: “inactive”.

For the origin of these results see PubChem BioAssay (Tox21).
